NR1D1 modulator: Rev-erb alpha (human) modulation | P20393 | Rev-erbα–FITC-DNA binding, fluorescence polarization, 90 min | activity, % at 10 µM | 370,000 compounds, 0.79% hits | AID 1259318;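 active means activity above about 14%, limit read from the data; passing the limit was not always enough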;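 further: 0% = DMSO wells with 35 nM protein and 100% = DMSO wells with 750 nM protein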
PG9 Ab binder: binds the HIV-1 gp120 antibody PG9. TR-FRET gp120-PG9 antibody binding. inhibition, % at 6.7 µM. 360,000 compounds, 0.43% hits; in the data active means inhibition above about 8.5%
EP2 modulator: modulates human prostaglandin E2 receptor EP2 signaling. induction, % at 25 µM. 260,000 compounds, 0.83% hits. EP2-expressing cells, cAMP HTRF FRET, PGE2 co-stimulation;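 active means compounds whose cAMP rise, as percent of the full-agonist control response, exceeds 60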;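 further: rat C6 glioma line stably carrying human EP2 under a CMV promoter; the protocol text gives 20 µM as final concentration; 100% = response of wells given 1 µM PGE2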
SKN-1 block: C. elegans SKN-1 inhibition | C. elegans VP596 Pgst-4::GFP/RFP ratio, acrylamide-induced, 24 h | inhibition, % at 21.8 µM | 360,000 compounds, 0.49% hits;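 active means interference check ratio from 0.5 to 1.5 plus GFP to RFP signal ratio inhibition reaching or exceeding a fixed threshold, cut at about 30% in these data, passing the limit was not always enough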
PGE2 EP2 inh: inhibitors of human EP2 prostaglandin E2 receptor. C6 glioma cells expressing human EP2, cAMP TR-FRET; cells stimulated with saturating PGE2. inhibition, % at 25 µM. AID 1422. 260,000 compounds, 0.52% hits;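 active means percent inhibition above 40 after rounding to a whole number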;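 further: rat C6 glioma host cells with rolipram phosphodiesterase inhibitor present; the protocol text gives 20 µM as final concentration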
RAM network inh: inhibitors of the yeast RAM network; S. cerevisiae dse1pr::URA3 reporter, 5-FOA growth OD615, 2 d; analog-sensitive cbk1-as2 kinase mutant strain; inhibition, % at 50 µM; 190,000 compounds, 1.8% hits; AID 868;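 active means inhibition above a set limit, 3 SD over mean compound inhibition, cut at about 8.4% in these data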;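 further: 0% = DMSO-only wells with no growth and 100% = 10 µM 1-NA-PP1 full growth; inhibition rescues growth on 5-FOA so higher OD means more RAM inhibition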
Rev-erbA confirm: Rev-erb alpha (human) modulation, hit confirmation | shares compounds with NR1D1 modulator | Rev-erb alpha FITC-DNA binding, fluorescence polarization, 90 min | activation, % at 25 µM | 3,000 compounds, 61% hits;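 active means activation at or above a set limit, or at least 3 SD above the negative control mean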;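 further: 0% = 35 nM protein with DMSO and 100% = 750 nM protein high control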
RORg counter: counter-screen for Rev-erb alpha modulators: RORgamma DNA binding | IC50, µM | AID 1259320 | 910 compounds, 8% hits | purified RORgamma protein-FITC-DNA binding, fluorescence polarization | shares compounds with NR1D1 modulator;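 active means Compounds whose fitted half-maximal concentration for disrupting protein-DNA binding is below 10 micromolar; the record names Rev-erb in its text, so the target is in doubt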
The depositor's hits bear a star; i = inactive; nt = no result shown. Rows were chosen to be rich in hits. Some 2.9% of all compounds tested hit in one or more screens of this group.

SMILES	NR1D1 modulator	PG9 Ab binder	EP2 modulator	SKN-1 block	PGE2 EP2 inh	RAM network inh	Rev-erbA confirm	others
Cn1c(SCC(=O)Nc2cccc(Br)c2)nnc1-c1cc2ccccc2o1	41.8*	-8.9	26.8	15.6	0.0	2.5	60.2*
COC(=O)CCC(=O)Nc1sc(C)c(C)c1C(N)=O	0.1	2.2	-1.4	-3.7	13.4	3.2	nt
O=C(Nc1ccc2nn(-c3ccccc3)nc2c1)c1ccc2c(c1)OCO2	23.2*	-19.2	-4.4	15.3	1.9	0.8	27.9*
COc1ccc(C2C(C#N)=C(C)NC3=C2C(=O)c2ccccc23)cc1 (stereo not drawn)	81.2*	-0.7	-8.0	5.7	49.4*	2.1	53.6*	RORg counter=>40
Cc1cc(C)nc(SCC(=O)Nc2ccc(N)cc2)n1	nt	nt	-14.8	nt	4.0	nt	nt
COc1ccc(C)cc1NC(=O)c1sc2ncnc(N3CCN(c4ccccn4)CC3)c2c1C	37.4*	-0.8	nt	-3.3	nt	nt	2.6
O=c1c(Cl)c(Nc2cccc(Cl)c2)cnn1-c1nc2ccccc2s1	19.0*	-1.6	-62.4	10.2	9.6	3.4	10.4
CCN(CC)C(C(=O)N1CCC2(CC1)NC(=O)c1ccccc1O2)c1ccccc1 (stereo not drawn)	nt	nt	-14.9	nt	2.4	nt	nt
Cc1nonc1NC(=O)CSc1nc(C23CC4CC(CC(C4)C2)C3)nc2ccccc12	29.5*	0.4	43.0	-4.5	2.2	nt	21.8*
COc1cc(CNn2c(C)n[nH]c2=S)cc(Br)c1OCc1ccc(F)cc1	6.3	-2.7	40.6	-0.1	8.4	3.8	nt
Cc1cc(Nc2ccc(Cl)cc2)nc(-c2ccccc2O)n1	29.0*	-2.1	nt	2.6	nt	nt	-2.4
Cc1cc(Br)c2nc(-c3ccccc3)c(Cc3cccc(Cl)c3)n2c1	26.9*	8.2	nt	22.8	nt	nt	15.0*
COc1cc(/C=C/C(=O)Nc2ccccc2C(F)(F)F)cc(OC)c1OC	1.7	0.7	-12.9	nt	nt	2.7	nt
COc1ccc(C2C(C#N)=C(N)Oc3n[nH]c(C)c32)cc1Br (stereo not drawn)	nt	nt	-65.9	nt	11.8	nt	nt
CCOC(=O)c1oc2ccccc2c1CSc1nnnn1-c1ccc(OC)cc1	1.9	-0.7	29.1	0.0	2.8	7.4	nt
Cc1cccc2nc(C(C)C)c(NC3CCCC3)n12	nt	nt	-4.6	nt	6.7	nt	nt
CCCC(Oc1ccc(Br)cc1)c1nc2c3cc(OC)c(OC)cc3nc(=S)n2[nH]1 (stereo not drawn)	46.8*	-0.1	2.5	-7.2	7.0	1.1	39.5*	RORg counter=i
c1ccc(CSc2nnc(-c3ccccc3)c(-c3ccccc3)n2)cc1	7.8	-0.1	nt	11.2	1.2	nt	nt
COc1ccc2cc(C)c3nn(CC(=O)N4CCNC(=O)C4(C)C)c(=O)n3c2c1	nt	nt	-26.2	nt	4.6	nt	nt
CCC(C)(C)c1ccc(OCCCC[n+]2ccc(C)cc2)c(C(C)(C)CC)c1	33.6*	-0.5	-19.9	nt	14.5	-1.2	36.1*	RORg counter=>40
CCCNC(=O)C1CCN(S(=O)(=O)c2ccc(OC)c(C)c2)CC1	nt	nt	0.2	nt	8.4	nt	nt
CCN1/C(=C/C(C)=O)Sc2ccc(OC)cc21	0.6	-1.6	-19.6	9.9	1.5	0.0	nt
CCOC(=O)c1c(NC(=O)CSc2nc3ccccc3o2)sc(C)c1C	-1.2	-0.8	37.9	14.6	5.0	6.9	nt
NS(=O)(=O)c1ccc(CCNc2ccccc2[N+](=O)[O-])cc1	20.9*	-1.0	nt	16.0	nt	nt	12.9
Cc1ccc(OCC(=O)NNC(=O)C2CCN(c3nc(C)cc(C)n3)CC2)cc1	22.8*	-1.7	20.9	8.6	17.1	2.5	-1.2
Cc1n[nH]c(C)c1CCNC(=O)C1CCC(=O)N(Cc2ccccc2F)C1 (stereo not drawn)	16.6*	-0.3	nt	-7.5	nt	nt	-0.2
CCCNS(=O)(=O)c1cc(-c2nnc3c4ccccc4c(C)nn23)ccc1C	nt	nt	-32.2	nt	15.3	nt	nt
Cc1ccc2c(c1)cc(CN(C(=O)c1ccccc1F)C1CCCC1)c1nnnn12	nt	nt	-9.2	nt	9.8	nt	nt

Source: PubChem (several laboratories)
